# Source: PubChem BioAssay (EPA / NIEHS)
# Inconclusive results are not listed. The source holds several records for some structures; these can differ, active in one and inactive in another. Calls of active or inactive are those of the source. The calls were made as follows, unless noted: active = hit-call score of the fitted dose curve at least 0.9, where 1 is the maximum; inactive = score below 0.9.
# Tests used:
# [1] = biological target: Oxysterols receptor LXR-alpha (Homo sapiens) (UniProt Q13133); test: ATG_LXRa_TRANS: Attagene TRANS-FACTORIAL HepG2 Assay for human Liver X Receptor alpha (LXRa) (AID 2282980; active = hit-call score of the fitted dose curve at least 0.9, where 1 is the maximum); conditions: HepG2 Attagene TRANS reporter, LXRa transactivation
# Sequence of Oxysterols receptor LXR-alpha (Homo sapiens) (Q13133 whole entry, looked up): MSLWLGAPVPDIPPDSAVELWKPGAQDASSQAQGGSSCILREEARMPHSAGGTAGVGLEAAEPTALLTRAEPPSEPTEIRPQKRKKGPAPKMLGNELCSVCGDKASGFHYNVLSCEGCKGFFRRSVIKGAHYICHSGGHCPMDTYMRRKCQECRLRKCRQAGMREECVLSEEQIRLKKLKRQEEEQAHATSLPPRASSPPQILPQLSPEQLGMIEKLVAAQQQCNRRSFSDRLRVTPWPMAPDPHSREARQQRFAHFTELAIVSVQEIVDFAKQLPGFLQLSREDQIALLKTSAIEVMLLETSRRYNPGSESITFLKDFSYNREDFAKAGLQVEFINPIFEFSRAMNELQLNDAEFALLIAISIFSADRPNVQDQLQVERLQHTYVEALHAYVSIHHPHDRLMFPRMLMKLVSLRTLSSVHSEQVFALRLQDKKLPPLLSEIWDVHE
# Summary of the method: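 Transient HepG2 transfectants, 24 h dosing, RT-PCR/CE mRNA reporter quantitation; gain-of-signal vs DMSO.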
# [2] = biological target: Oxysterols receptor LXR-beta (Homo sapiens) (UniProt P55055); test: ATG_LXRb_TRANS: Attagene TRANS-FACTORIAL HepG2 Assay for human Liver X Receptor beta (LXRb) (AID 2282981; active = hit-call score of the fitted dose curve at least 0.9, where 1 is the maximum); conditions: HepG2 Attagene TRANS GAL4-LXRb reporter, mRNA
# Sequence of Oxysterols receptor LXR-beta (Homo sapiens) (P55055 whole entry, looked up, the tested form may be a part): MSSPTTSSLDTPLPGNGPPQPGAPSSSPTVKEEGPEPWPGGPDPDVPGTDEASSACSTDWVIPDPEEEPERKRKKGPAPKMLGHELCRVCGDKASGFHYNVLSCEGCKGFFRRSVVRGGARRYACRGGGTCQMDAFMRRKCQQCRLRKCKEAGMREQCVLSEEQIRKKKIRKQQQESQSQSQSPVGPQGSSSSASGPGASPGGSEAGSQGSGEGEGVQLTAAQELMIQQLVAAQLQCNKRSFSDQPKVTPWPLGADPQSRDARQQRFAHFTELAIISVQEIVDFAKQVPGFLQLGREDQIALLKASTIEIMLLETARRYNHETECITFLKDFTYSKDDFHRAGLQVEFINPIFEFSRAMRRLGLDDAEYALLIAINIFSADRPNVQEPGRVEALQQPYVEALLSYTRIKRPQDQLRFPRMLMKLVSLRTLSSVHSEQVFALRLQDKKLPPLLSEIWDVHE
# Summary of the method: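 In this TRANS format, exogenous chimeric NR-Gal4 protein activity, not endogenous factors, drives reporter expression in transfected human HepG2 cells. Exposure lasted 24 h; reporter mRNA was read by fluorescent capillary electrophoresis.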
# [3] = biological target: Hepatocyte nuclear factor 4-alpha (Homo sapiens) (UniProt P41235); test: ATG_HNF4a_TRANS: Attagene TRANS-FACTORIAL HepG2 Assay for human Hepatocyte Nuclear Factor 4 alpha (HNF4a) (AID 2282982; active = hit-call score of the fitted dose curve at least 0.9, where 1 is the maximum); conditions: HepG2 HNF4a transactivation reporter, mRNA readout
# Sequence of Hepatocyte nuclear factor 4-alpha (Homo sapiens) (P41235 whole entry, looked up, the tested form may be a part): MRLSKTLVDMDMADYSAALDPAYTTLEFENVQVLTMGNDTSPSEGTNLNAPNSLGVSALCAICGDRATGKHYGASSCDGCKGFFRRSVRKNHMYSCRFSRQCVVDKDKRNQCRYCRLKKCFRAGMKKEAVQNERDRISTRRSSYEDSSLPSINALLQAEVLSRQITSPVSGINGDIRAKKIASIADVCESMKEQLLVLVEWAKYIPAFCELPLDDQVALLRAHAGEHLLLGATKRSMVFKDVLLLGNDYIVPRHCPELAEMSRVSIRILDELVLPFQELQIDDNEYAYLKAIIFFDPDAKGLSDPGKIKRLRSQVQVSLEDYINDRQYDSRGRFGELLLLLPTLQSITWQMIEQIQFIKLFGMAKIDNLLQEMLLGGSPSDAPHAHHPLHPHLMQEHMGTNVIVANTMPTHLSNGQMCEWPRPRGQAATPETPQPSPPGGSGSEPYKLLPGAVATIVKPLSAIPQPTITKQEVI
# Summary of the method: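 Cells used were human HepG2, transiently carrying GAL4-UAS reporter units read out against exogenous NR-GAL4 chimeras. Reporter transcript levels after 24 h dosing were quantified by fluorescent RT-PCR and capillary electrophoresis.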
# [4] = ATG_M_06_TRANS: Attagene TRANS-FACTORIAL HepG2 Assay for M06 Transcription Factor (Internal Marker) (AID 2282983; active = hit-call score of the fitted dose curve at least 0.9, where 1 is the maximum); conditions: HepG2 Attagene TRANS M06 internal marker reporter
# Summary of the method: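 Measured by capillary electrophoresis of fluorescently labelled RT-PCR products, this endpoint reflects reporter mRNA in HepG2 cells harbouring exogenous NR-GAL4 reporter constructs after 24 h exposure, with DMSO as baseline.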
# [5] = ATG_M_32_TRANS: Attagene TRANS-FACTORIAL HepG2 Assay for M32 Transcription Factor (Internal Marker) (AID 2282984; active = hit-call score of the fitted dose curve at least 0.9, where 1 is the maximum;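 also: transcript level of a background control reporter unit measured by RT-PCR and capillary electrophoresis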); conditions: HepG2 Attagene TRANS M32 internal marker reporter
# Summary of the method: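 Human hepatoma HepG2, transient MRTU transfection, 24 h treatment. RNA → RT-PCR → fluorescent primer extension → HpaI digest (2 h, 37 C) → CE. Positive-direction fit vs DMSO.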
# [6] = biological target: Nuclear receptor subfamily 4 group A member 2 (Homo sapiens) (UniProt P43354); test: ATG_NURR1_TRANS: Attagene TRANS-FACTORIAL HepG2 Assay for human Nuclear Receptor Related Protein 1 (NURR1) (AID 2282985; active = hit-call score of the fitted dose curve at least 0.9, where 1 is the maximum); conditions: HepG2 Attagene TRANS reporter, mRNA readout
# Sequence of Nuclear receptor subfamily 4 group A member 2 (Homo sapiens) (P43354 whole entry, looked up): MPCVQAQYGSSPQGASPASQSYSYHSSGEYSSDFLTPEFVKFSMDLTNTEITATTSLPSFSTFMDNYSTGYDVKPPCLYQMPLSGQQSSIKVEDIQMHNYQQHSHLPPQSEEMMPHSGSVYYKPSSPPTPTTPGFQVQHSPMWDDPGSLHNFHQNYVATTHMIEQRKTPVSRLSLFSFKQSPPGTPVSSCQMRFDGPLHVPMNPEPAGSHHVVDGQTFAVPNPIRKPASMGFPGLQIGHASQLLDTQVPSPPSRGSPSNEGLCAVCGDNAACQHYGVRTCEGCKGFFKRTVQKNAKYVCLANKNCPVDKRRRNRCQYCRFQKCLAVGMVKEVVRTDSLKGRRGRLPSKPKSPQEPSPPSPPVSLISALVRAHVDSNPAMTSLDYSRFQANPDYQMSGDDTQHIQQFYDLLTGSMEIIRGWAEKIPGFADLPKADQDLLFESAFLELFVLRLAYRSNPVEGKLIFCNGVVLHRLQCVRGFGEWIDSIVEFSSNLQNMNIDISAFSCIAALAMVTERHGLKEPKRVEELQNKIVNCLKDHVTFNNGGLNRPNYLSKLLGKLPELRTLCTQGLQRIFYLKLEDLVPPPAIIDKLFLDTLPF
# Summary of the method: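 After 24 h chemical dosing, total RNA from transiently transfected HepG2 cells was reverse-transcribed and reporter cDNA PCR-amplified, FAM-labelled and analysed by capillary electrophoresis. Activity fitted in positive direction, DMSO as negative control.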
# [7] = biological target: Nuclear respiratory factor 1 (Homo sapiens) (UniProt Q16656); test: ATG_NRF1_CIS: Attagene CIS-FACTORIAL HepG2 Assay for human Nuclear Respiratory Factor 1 (NRF1) Orphan Gene (AID 2282987); conditions: HepG2 NRF1 cis-element reporter, Attagene multiplex; actives raise or lower the signal
# Sequence of Nuclear respiratory factor 1 (Homo sapiens) (Q16656 whole entry, looked up): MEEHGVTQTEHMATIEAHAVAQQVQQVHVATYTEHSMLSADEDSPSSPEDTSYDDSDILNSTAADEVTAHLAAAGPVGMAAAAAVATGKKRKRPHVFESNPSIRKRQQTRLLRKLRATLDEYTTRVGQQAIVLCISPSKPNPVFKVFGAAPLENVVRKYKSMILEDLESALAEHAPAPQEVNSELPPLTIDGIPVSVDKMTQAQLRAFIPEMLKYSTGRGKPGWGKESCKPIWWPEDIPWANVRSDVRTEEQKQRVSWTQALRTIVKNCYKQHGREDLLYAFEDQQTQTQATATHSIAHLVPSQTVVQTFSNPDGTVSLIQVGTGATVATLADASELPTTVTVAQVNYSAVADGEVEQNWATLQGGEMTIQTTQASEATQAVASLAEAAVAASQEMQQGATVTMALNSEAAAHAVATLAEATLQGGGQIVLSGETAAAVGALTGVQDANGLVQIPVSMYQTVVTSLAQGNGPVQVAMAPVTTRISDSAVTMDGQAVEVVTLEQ
# Summary of the method: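 Human hepatoma HepG2 cells carrying transfected promoter-regulated reporter units were incubated with test chemicals for 24 h. Reporter transcripts were measured by RT-PCR plus capillary electrophoresis, and endpoints derived by bidirectional fitting with DMSO as baseline.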
# [8] = ATG_NFI_CIS: Attagene CIS-FACTORIAL HepG2 Assay for human Nuclear Factor I (NFI) (AID 2282989); conditions: HepG2 cis-regulatory reporter, NFI response element transcription; actives raise or lower the signal
# Summary of the method: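 After transient transfection of HepG2 with cis-promoter reporter constructs and 24 h dosing, RNA is reverse-transcribed, amplified, 6-FAM end-labelled and HpaI-digested before capillary analysis. Bidirectional curve fitting against DMSO.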
# [9] = biological target: Myc proto-oncogene protein (Homo sapiens) (UniProt P01106); test: ATG_Myc_CIS: Attagene CIS-FACTORIAL HepG2 Assay for human Myelocytomatosis (Myc) Proto-Oncogene Transcription Factor (AID 2282990); conditions: HepG2, Attagene cis-reporter transcription factor activity; actives raise or lower the signal
# Sequence of Myc proto-oncogene protein (Homo sapiens) (P01106 whole entry, looked up): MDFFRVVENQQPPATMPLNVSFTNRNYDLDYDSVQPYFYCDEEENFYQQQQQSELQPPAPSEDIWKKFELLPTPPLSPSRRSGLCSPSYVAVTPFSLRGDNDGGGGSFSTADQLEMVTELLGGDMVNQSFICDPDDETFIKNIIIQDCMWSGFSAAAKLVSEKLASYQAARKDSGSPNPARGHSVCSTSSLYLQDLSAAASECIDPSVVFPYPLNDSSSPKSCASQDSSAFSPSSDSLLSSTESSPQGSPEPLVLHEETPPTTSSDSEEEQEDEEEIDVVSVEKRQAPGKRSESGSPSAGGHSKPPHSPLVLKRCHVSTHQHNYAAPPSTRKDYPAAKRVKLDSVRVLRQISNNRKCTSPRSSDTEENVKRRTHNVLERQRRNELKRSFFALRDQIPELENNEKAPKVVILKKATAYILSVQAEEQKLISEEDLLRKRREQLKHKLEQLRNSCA
# Summary of the method: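 DMSO-normalised, bidirectionally fitted reporter mRNA signal. HepG2 cells transfected with cis reporter constructs, treated 24 h; transcripts detected by RT-PCR, 6-FAM primer extension and CE.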
# [10] = ATG_NF_kB_CIS: Attagene CIS-FACTORIAL HepG2 Assay for human Nuclear Factor Kappa B (NF-kB) (AID 2282991); conditions: HepG2 Attagene cis-factorial NF-kB reporter mRNA; actives raise or lower the signal
# Summary of the method: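 Multiplexed cis-reporter assay in transiently transfected HepG2. 24 h treatment; RNA isolated, RT-PCR, labelled fragments resolved by CE. DMSO baseline.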
# [11] = ATG_NRF2_ARE_CIS: Attagene CIS-FACTORIAL HepG2 Assay for human Nuclear Factor Erythroid 2 Related Factor 2 (NFR2) response to Antioxidant Response Elements (ARE) (AID 2282992); conditions: HepG2 Attagene ARE/NRF2 reporter, transcription factor activity; actives raise or lower the signal
# Summary of the method: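 Transient MRTU transfection of HepG2; 24 h compound exposure; TriZol RNA, RT with oligo(dT), PCR, 6-FAM primer extension, HpaI cut, CE. Bidirectional fit vs DMSO.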
# [12] = biological target: Cellular tumor antigen p53 (Homo sapiens) (UniProt P04637); test: ATG_p53_CIS: Attagene CIS-FACTORIAL HepG2 Assay for human p53 Transcription Factor (AID 2282994); conditions: HepG2 p53 cis-element reporter, Attagene mRNA; actives raise or lower the signal
# Sequence of Cellular tumor antigen p53 (Homo sapiens) (P04637 whole entry, looked up): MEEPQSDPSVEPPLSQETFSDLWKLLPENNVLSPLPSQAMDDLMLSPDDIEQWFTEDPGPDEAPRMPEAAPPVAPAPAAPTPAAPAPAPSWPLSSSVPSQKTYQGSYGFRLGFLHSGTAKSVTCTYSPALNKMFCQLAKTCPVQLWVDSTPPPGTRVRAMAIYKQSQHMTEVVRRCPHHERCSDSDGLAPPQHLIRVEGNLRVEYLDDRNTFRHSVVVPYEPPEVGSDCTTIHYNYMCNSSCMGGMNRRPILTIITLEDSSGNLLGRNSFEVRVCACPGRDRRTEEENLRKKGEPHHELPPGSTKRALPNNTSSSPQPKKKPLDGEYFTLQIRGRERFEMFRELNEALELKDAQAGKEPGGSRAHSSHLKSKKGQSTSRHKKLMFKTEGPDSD
# Summary of the method: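 HepG2, transient MRTU transfection (cis promoter elements, endogenous TFs); 24 h dosing; RNA isolation, RT-PCR, 6-FAM primer extension, HpaI digest, CE fluorescence; bidirectional fit vs DMSO.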
# [13] = BSK_3C_TissueFactor: BioMAP Diversity Plus: 3C Assay for Tissue Factor Biomarker Activity (AID 2282997); conditions: BioMAP 3C HUVEC, tissue factor biomarker readout; actives raise or lower the signal
# Summary of the method: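 Values derive from bidirectional curve fitting against DMSO of Tissue Factor ELISA signals, taken 24 h after dosing primary human umbilical vein endothelial cells.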
# [14] = BSK_3C_uPAR: BioMAP Diversity Plus: 3C Assay for Urokinase-type plasminogen activator receptor (uPAR) Biomarker Activity (AID 2282998); conditions: BioMAP 3C HUVEC, uPAR biomarker ELISA; actives raise or lower the signal
# Summary of the method: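 Endothelial primary cells of human umbilical vein origin received test chemical; 24 h later uPAR was assayed by ELISA. Fitting was bidirectional, DMSO as negative control.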
# [15] = BSK_3C_VCAM1: BioMAP Diversity Plus: 3C Assay for Vascular cell adhesion molecule 1 (VCAM1) Biomarker Activity (AID 2282999); conditions: BioMAP 3C HUVEC, VCAM1 ELISA, cytokine-stimulated; actives raise or lower the signal
# Summary of the method: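 Human umbilical vein endothelial cells were dosed with compound for 24 h, after which cell-surface VCAM-1 was quantified by ELISA. Bidirectional curve fitting used DMSO as negative control and activity baseline.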
# [16] = BSK_4H_Eotaxin3: BioMAP Diversity Plus: 4H Assay for Eotaxin 3 Biomarker Activity (AID 2283000); conditions: primary human endothelial cells (HUVEC); actives raise or lower the signal;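 as to outcome: CCL26 protein level quantified by ELISA in parallel with SRB cytotoxicity check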
# Summary of the method: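 Endothelial primary cells (human umbilical vein) exposed to compound for 24 h. ELISA detection of Eotaxin-3.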
# [17] = biological target: Transcriptional activator Myb (Homo sapiens) (UniProt P10242); test: ATG_Myb_CIS: Attagene CIS-FACTORIAL HepG2 Assay for human Myeloblastosis (Myb) Proto-Oncogene Transcription Factor (AID 2282986); conditions: HepG2 Attagene CIS-FACTORIAL Myb reporter transcription; actives raise or lower the signal
# Sequence of Transcriptional activator Myb (Homo sapiens) (P10242 whole entry, looked up): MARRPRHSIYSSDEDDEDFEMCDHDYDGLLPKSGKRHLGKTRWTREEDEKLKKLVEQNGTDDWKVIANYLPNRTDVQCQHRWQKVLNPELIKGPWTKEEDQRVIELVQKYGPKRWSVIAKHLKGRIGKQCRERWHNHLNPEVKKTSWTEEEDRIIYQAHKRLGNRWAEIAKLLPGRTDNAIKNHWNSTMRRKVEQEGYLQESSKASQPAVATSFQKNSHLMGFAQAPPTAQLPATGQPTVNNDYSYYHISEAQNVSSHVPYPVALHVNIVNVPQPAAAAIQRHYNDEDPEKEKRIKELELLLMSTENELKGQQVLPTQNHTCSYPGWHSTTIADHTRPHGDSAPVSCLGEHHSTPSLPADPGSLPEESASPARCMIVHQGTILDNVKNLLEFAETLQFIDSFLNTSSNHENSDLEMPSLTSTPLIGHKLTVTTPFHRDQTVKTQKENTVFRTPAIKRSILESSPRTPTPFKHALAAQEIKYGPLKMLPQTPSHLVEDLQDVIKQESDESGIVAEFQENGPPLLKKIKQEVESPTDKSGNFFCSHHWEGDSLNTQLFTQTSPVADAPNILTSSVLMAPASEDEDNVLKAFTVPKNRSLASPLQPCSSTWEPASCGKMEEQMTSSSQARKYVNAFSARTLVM
# Summary of the method: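 Endogenous transcription factor activity at a Myb-responsive cis element is reported in human liver HepG2 cells after 24 h chemical treatment. Reporter mRNA is detected by RT-PCR and capillary electrophoresis fluorescence, with DMSO as baseline.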
# [18] = ATG_Oct_MLP_CIS: Attagene CIS-FACTORIAL HepG2 Assay for human Octamer-Binding Transcription Factor (Oct) (AID 2282993); conditions: HepG2 Attagene cis-factorial Oct reporter, mRNA; actives raise or lower the signal
# Summary of the method: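 Cells of the HepG2 line express promoter-controlled reporter sequences whose mRNA levels, after 24 h treatment, are measured by RT-PCR and capillary electrophoresis. Increases and decreases are scored relative to DMSO.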
# [19] = biological target: Glucocorticoid receptor (Homo sapiens) (UniProt P04150); test: ATG_GR_TRANS: Attagene TRANS-FACTORIAL HepG2 Assay for human Glucocorticoid Receptor (GR) (AID 2282978; active = hit-call score of the fitted dose curve at least 0.9, where 1 is the maximum;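 also: activators score as hits since higher reporter transcript over DMSO is fitted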); conditions: HepG2 Attagene TRANS GR reporter, mRNA transcription
# Sequence of Glucocorticoid receptor (Homo sapiens) (P04150 whole entry, looked up): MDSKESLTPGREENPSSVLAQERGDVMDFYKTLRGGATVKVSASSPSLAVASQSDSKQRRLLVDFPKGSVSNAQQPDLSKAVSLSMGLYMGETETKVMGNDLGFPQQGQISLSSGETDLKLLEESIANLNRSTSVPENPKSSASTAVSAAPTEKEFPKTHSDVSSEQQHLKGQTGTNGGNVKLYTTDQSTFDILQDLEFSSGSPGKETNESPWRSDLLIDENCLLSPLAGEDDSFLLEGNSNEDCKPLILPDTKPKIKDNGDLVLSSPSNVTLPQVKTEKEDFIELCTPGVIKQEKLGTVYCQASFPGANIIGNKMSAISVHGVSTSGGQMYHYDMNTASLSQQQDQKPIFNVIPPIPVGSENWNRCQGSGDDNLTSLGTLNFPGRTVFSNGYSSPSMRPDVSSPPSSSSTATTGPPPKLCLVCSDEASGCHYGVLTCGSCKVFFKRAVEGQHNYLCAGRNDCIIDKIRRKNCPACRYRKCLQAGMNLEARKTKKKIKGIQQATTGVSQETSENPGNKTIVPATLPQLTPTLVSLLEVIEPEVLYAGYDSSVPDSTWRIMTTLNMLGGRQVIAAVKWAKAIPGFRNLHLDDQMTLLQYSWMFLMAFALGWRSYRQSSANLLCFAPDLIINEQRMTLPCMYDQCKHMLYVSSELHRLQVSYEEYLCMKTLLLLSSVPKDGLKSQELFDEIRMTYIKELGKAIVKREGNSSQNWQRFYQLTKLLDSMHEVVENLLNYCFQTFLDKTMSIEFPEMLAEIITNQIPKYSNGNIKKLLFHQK
# Summary of the method: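 Multiplexed TRANS reporter system, HepG2; 24 h exposure; RNA → oligo(dT) RT → reporter-specific PCR → 6-FAM primer extension → HpaI cut → CE fluorescence. Gain-of-signal vs DMSO.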
smiles,measurement,setting,value
CN1C(=O)CC[C@H]1c1cccnc1,outcome,[1],inactive
same,outcome,[2],inactive
same,outcome,[3],inactive
same,outcome,[4],inactive
same,outcome,[5],inactive
same,outcome,[6],inactive
same,outcome,[7],inactive
same,outcome,[8],inactive
same,outcome,[9],inactive
same,outcome,[10],inactive
same,outcome,[11],inactive
same,outcome,[12],inactive
same,outcome,[13],inactive
same,outcome,[14],inactive
same,outcome,[15],inactive
same,outcome,[16],inactive
O=c1[nH]sc2ccccc12,outcome,[3],inactive
same,outcome,[4],inactive
same,outcome,[17],inactive
same,outcome,[7],inactive
same,AC50,[8],45.9 µM (active)
same,outcome,[9],inactive
same,outcome,[10],inactive
same,AC50,[11],6.26 µM (active)
same,outcome,[18],inactive
same,AC50,[12],42.6 µM (active)
same,AC50,[13],8.49 µM (active)
same,AC50,[14],15 µM (active)
same,AC50,[15],8.74 µM (active)
same,AC50,[16],8.99 µM (active)
CCN(Cc1cccnc1)C(=O)c1cccc(Cl)c1[C@]1(C)C(=O)N(Cc2ccc(OC)cc2OC)c2ccc(Cl)cc21,outcome,[19],inactive
same,outcome,[4],inactive
same,outcome,[5],inactive
same,AC50,[6],8.74 µM (active)
same,AC50,[7],9.65 µM (active)
same,outcome,[9],inactive
same,outcome,[10],inactive
same,AC50,[11],5.87 µM (active)
same,AC50,[18],2.6 µM (active)
same,AC50,[12],4.98 µM (active)
same,AC50,[13],9.45 µM (active)
same,AC50,[14],5.85 µM (active)
same,AC50,[15],7.09 µM (active)
same,AC50,[16],11.4 µM (active)
c1ccc2ccccc2c1,outcome,[2],inactive
same,outcome,[4],inactive
same,outcome,[5],inactive
same,outcome,[6],inactive
same,outcome,[17],inactive
same,AC50,[7],100 µM (active)
same,outcome,[7],inactive
same,outcome,[9],inactive
same,outcome,[10],inactive
same,outcome,[11],inactive
same,outcome,[18],inactive
same,outcome,[12],inactive
same,outcome,[13],inactive
same,outcome,[14],inactive
same,outcome,[15],inactive
same,outcome,[16],inactive
CCCC(=O)OCCC(C)C,outcome,[1],inactive
same,outcome,[2],inactive
same,outcome,[4],inactive
same,AC50,[17],1.84 µM (active)
same,outcome,[7],inactive
same,outcome,[9],inactive
same,outcome,[10],inactive
same,outcome,[11],inactive
same,outcome,[18],inactive
same,outcome,[12],inactive
same,outcome,[13],inactive
same,outcome,[14],inactive
same,outcome,[15],inactive
same,outcome,[16],inactive
